The list is not random: actives were taken first. Their share in the collection is about 4.6%.
USP8 block – inhibitors of human USP8 deubiquitinase | inhibition, % at 20 µM | P40818 | AID 1645853 | actives 4.2% (n = 47,000) | purified USP8, Ub-rhodamine cleavage fluorescence, 30 min
UCHL1 inh – inhibitors of human UCHL1 deubiquitinase; P09936; purified UCHL1, Ub-rhodamine cleavage fluorescence; inhibition, % at 20 µM; actives 0.2% (n = 47,000); AID 1645859
Target sequence (P09936 whole entry, looked up): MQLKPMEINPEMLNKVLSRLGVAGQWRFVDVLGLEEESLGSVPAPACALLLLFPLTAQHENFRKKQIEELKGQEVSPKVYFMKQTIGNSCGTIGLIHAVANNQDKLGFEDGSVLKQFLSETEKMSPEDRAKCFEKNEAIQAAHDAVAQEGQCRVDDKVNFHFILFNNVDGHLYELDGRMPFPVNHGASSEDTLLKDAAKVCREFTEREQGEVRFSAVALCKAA
USP7 inh – inhibitors of human USP7 deubiquitinase. purified USP7, Ub-rhodamine cleavage fluorescence. Q93009. actives 0.3% (n = 47,000). inhibition, % at 20 µM
USP10 block – inhibitors of human USP10 deubiquitinase; actives 1.1% (n = 47,000); inhibition, % at 20 µM; purified USP10, Ub-rhodamine fluorescence, 60 min; AID 1645856
* marks the source's active call; other numbers are inactive results. Rule as the data show it: active = inhibition above about 30%; inactive = the rest.

SMILES | USP8 block | UCHL1 inh | USP7 inh | USP10 block
O=C(O)c1c(CNC2CCCCC2)c2ccccc2n1Cc1cccc(F)c1 | -1 | -150 | -144 | -4
Cc1nc2sc3c(SCC(=O)N(c4ccccc4)c4ccccc4)ncnc3c2c2c1COC(C)(C)C2 | 10 | 2 | -42 | -3
CC(C)C(=O)Nc1cccc(C(=O)OCC(=O)c2ccc3ccccc3c2)c1 | 22 | 0 | 1 | 1
Cc1ccc(NC(=O)c2cc(-c3ccccc3)c(N3CCOCC3)s2)cc1 | -1 | -4 | -7 | -9
O=C(NCC(c1ccco1)N1CCCCC1)c1ccccc1Br (stereo not given) | 17 | 1 | 5 | -3
CC(C)=CCC/C(C)=C/Cc1c(O)cc2c(c1O)C(=O)OC2 | 57* | 83* | 88* | 64*
CSCCC(NC(=O)c1ccccc1)C(=O)OCC(=O)c1ccc(C)cc1 (stereo not given) | 6 | 1 | 5 | 3
Cc1ccc(NCc2cc(=O)n3c(C)csc3n2)c(C)c1 | 0 | 0 | 0 | 2
Cc1nnc(NC(=O)C(=O)c2cc(C)n(-c3ccc(Cl)cc3)c2C)s1 | 41* | 5 | 6 | 2
COc1ccc(NC(=O)C2CCCN(S(=O)(=O)N3CCC(C)CC3)C2)c(OC)c1 (stereo not given) | 44* | -3 | -5 | -3
COc1ccc(C2C(C(=O)N3CCCCC3)=C(C)Nc3nc4ccccc4n32)cc1 (stereo not given) | -60 | 3 | -4 | -2
O=C(O)c1c(CNC2CCCCCC2)c2ccccc2n1Cc1ccc(F)cc1 | -17 | 45* | -177 | -8
O=C(O)CN(C(=O)C1CCC1)[C@@H]1C[C@@H]2CO[C@H](c3ccccc3)C[C@@H]2C1 | 3 | -2 | 1 | 0
Cc1c(C(=O)NCC(F)(F)F)nnn1-c1cccc2c1CCN(C1CCOCC1)C2 | -7 | -11 | -13 | -7
N#Cc1cccc(NC(=O)CC(=O)Nc2ccc3nc4n(c(=O)c3c2)CCCCC4)c1 | 56* | 0 | 9 | 9
Cc1nc2c(-c3ccc(Cl)cc3)c[nH]n2c(=O)c1Cc1ccccc1 | -126 | 12 | -21 | 65*
Cc1ccc(Nc2nc3c(S(=O)(=O)c4ccccc4)nnn3c3ccccc23)c(C)c1 | 70* | -1 | 17 | 11
O=C1Nc2cc(C(=O)N3CCCC3)ccc2NC1CS(=O)(=O)Cc1ccc(F)cc1Cl (stereo not given) | 35* | -4 | -16 | -4
CCN(CCCNC(=O)c1cc2c(=O)n(C)c3ccccc3c2s1)c1cccc(C)c1 | 3 | 0 | 2 | 2
CC(NC(=O)CSc1nnc2n(-c3ccccc3)c(=O)c3ccccc3n12)c1ccccc1 (stereo not given) | 36* | 5 | 5 | 3
COc1ccc(-c2onc(C)c2C)cc1S(=O)(=O)NCc1ccc(F)cc1 | 11 | 5 | 4 | 58*
Cn1c(=O)c2c(-c3ccc(C(C)(C)C)cc3)n(CCc3ccccc3)cc2n(C)c1=O | -82 | 7 | 8 | 3
O=C1CC(C(=O)Nc2ccccc2F)n2c(nc3ccccc32)N1 (stereo not given) | 39* | 3 | 13 | 20
CCC(C(=O)Nc1cccc2nsnc12)c1ccccc1 (stereo not given) | 37* | 3 | 0 | 1
Cn1cc(-c2nc(C(=O)Nc3ccc(C#N)cc3)cs2)c2cccnc21 | 85* | 2 | 10 | 14
SMILES | USP8 block | UCHL1 inh | USP7 inh | USP10 block
CC(=O)N1C[C@@H]2[C@H](NC(=O)c3ccc4ncccc4c3)c3ccccc3[C@@H]2C1 | 5 | 0 | 2 | -1
COc1ccc(C2c3[nH]c4ccccc4c3C[C@@H]3C(=O)N(c4ccc5c(c4)OCCO5)C(=O)N23)cc1 (stereo not given in full) | -69 | -80 | -74 | -15
O=C(Nc1cccc(-c2noc(C3CC3)n2)c1)C1CC(=O)N(c2ccccc2)C1 (stereo not given) | 36* | -1 | -4 | 5
Cc1nn(C)cc1C(C)NC(=O)c1cc2c(s1)CN(C1CC1)C2 (stereo not given) | 31* | 1 | -4 | -5
Cc1c(Cl)cccc1NC(=O)CSc1nc2cn(C)nc2c(=O)n1CC1CC1 | 43* | 1 | -11 | -4
Cn1c(SCc2nc3ccccc3c(=O)[nH]2)nc2ccccc21 | 34* | -10 | -3 | -4
CCCOc1ccc(/C(O)=C2\C(=O)C(=O)N(CCN(C)C)C2c2ccccc2)cc1 (stereo not given) | 1 | -1 | 1 | 0
O=C(CSc1ccc2nnc(-c3cccc(F)c3)n2n1)N1CCCc2ccccc21 | 38* | 3 | 21 | 11
COc1cccc(NC(=O)C(C)N2Cc3ccccc3C2=O)c1 (stereo not given) | 1 | 0 | 0 | 0
COc1ccc(C(=O)CSc2nnc(-c3cc4cccc(OC)c4o3)n2C)cc1OC | 0 | -4 | 3 | -3
N#Cc1c(N)nc2c(c1-c1ccccc1)CCc1ccccc1-2 | 9 | 4 | -16 | 8
COc1cc(/C=C2\Oc3cc(OCC=C(C)C)ccc3C2=O)cc(OC)c1OC | -3 | -6 | -3 | -4

Assay outcomes from PubChem BioAssay.
